“And” between values parts separate entries of the source, which are not always exact repeats. Equal entries are not always repeated. The panel holds about 83,000 compounds, 20% with a hit somewhere; the sample as a whole holds those more often.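 Compound tested at a single concentration for 48 hours in 96-well plates; a percent growth value below 10 was scored as active.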 Unmarked numbers belong to inactive results. The source made the active and inactive calls.
Assays:
Assay in all cases: NCI-60 one-dose screen, 48 h (100 = growth as untreated, 0 = no growth, -100 = all killed)
Details in all cases: 10 µM unless noted
HCT-15 colon = test system: HCT-15 colon
HT29 colon = test system: HT29 colon
SNB-75 CNS = test system: SNB-75 CNS
SNB-19 CNS = test system: SNB-19 CNS
U251 CNS = test system: U251 CNS
PC-3 prostate = test system: PC-3 prostate
SK-MEL-5 melanoma = test system: SK-MEL-5 melanoma
UACC-62 melanoma = test system: UACC-62 melanoma
LOX IMVI melanoma = test system: LOX IMVI melanoma
SK-MEL-28 melanoma = test system: SK-MEL-28 melanoma
SK-MEL-2 melanoma = test system: SK-MEL-2 melanoma
EKVX NSCLC = test system: EKVX NSCLC
SN12C renal = test system: SN12C renal
UO-31 renal = test system: UO-31 renal
TK-10 renal = test system: TK-10 renal
ACHN renal = test system: ACHN renal
CAKI-1 renal = test system: CAKI-1 renal
A498 renal = test system: A498 renal
CCRF-CEM leukemia = test system: CCRF-CEM leukemia
MOLT-4 leukemia = test system: MOLT-4 leukemia

Row | SMILES | growth (HCT-15 colon) | growth (HT29 colon) | growth (SNB-75 CNS) | growth (SNB-19 CNS) | growth (U251 CNS) | growth (PC-3 prostate) | growth (SK-MEL-5 melanoma) | growth (UACC-62 melanoma) | growth (LOX IMVI melanoma) | growth (SK-MEL-28 melanoma) | growth (SK-MEL-2 melanoma) | growth (EKVX NSCLC) | growth (SN12C renal) | growth (UO-31 renal) | growth (TK-10 renal) | growth (ACHN renal) | growth (CAKI-1 renal) | growth (A498 renal) | growth (CCRF-CEM leukemia) | growth (MOLT-4 leukemia)
1 | C=C(c1ccc(C(=O)O)cc1)c1cc2c(cc1C)C(C)(C)CCC2(C)C | 74.7% and 65.1% | 93.2% and 62.7% | 94.9% and 82.7% | 75.2% and 79.6% | 84.1% and 62.8% | 68.9% | 83% and 76.6% | 74.3% and 58.7% | 80.2% and 81.8% | 137% and 72.9% | 47.7% and 56.2% | 57.5% and 56.7% | 87.5% and 77.5% | 71.3% and 66.9% | 89.8% | 74.1% and 57.5% | 70.4% and 82.1% | 133% and 110% | 60.4% and 90% | 71.2% and 79.4%
2 | CC1=C2[C@@H](CC1)[C@]1(C)O[C@@](C(C)C)(C[C@H]1OC(=O)CO)[C@H]2OC(=O)C1CC1c1ccccc1 (stereo not given in full) | 96.8% | 75% | 102% | 88.5% | 79.6% | 62.6% | 95% | 53.3% | 77% | 114% | 75.8% | 93.8% | 61.5% | 54.2% | 88% | 43.1% | 74.1% | -20% (active) | 96.1% | 75.6%
3 | CN1CCN(C(=O)OCc2nc3c(N4CCOCC4)nc(Cl)nc3n2C)CC1 | -55.4% (active) | -67.7% (active) | -21.7% (active) | 57.9% | -14.1% (active) | -16.9% (active) | -12.8% (active) | -78% (active) | -96.2% (active) | -95.5% (active) | -57.4% (active) | -43.6% (active) | -75.1% (active) | -100% (active) | -78% (active) | -94.5% (active) | -75.2% (active) | -15.5% (active) | -6.96% (active) | -24.8% (active)
4 | CCCCCCCCN(CCCCCCCC)CC(O)c1cc(Cl)ccc1OC (stereo not given) | 61.8% | 38.7% | 76.5% | 91.2% | 78.6% | 71.9% | 56% | 64.6% | 13.1% | 80.5% | 80.1% | 59.9% | 75.4% | 52.3% | 96.4% | 71.5% | 62.3% | 54.8% | 92.8% | 79.3%
5 | COc1cc(/C=C2\C(=O)N(CCCCn3c4ccccc4c(=O)c4ccccc43)c3ccccc32)cc(OC)c1O | 36.3% | 41.6% | 51.7% | 62.7% | 67.5% | 39.9% | 55.3% | 37.5% | 52.8% | 68.5% | 26.5% | 74% | 71.1% | 49.5% | 120% | 63.3% | 52% | 75.5% | 15.9% | 29%
6 | Cc1ccc2c(c1)C(C)Cc1c(ncnc1-n1cnc3cc(C)ccc31)N2C (stereo not given) | 12.3% | -10.3% (active) | 60.3% | 37.8% | 6.82% (active) | 24.5% | -24.2% (active) | 30.6% | 25.7% | 53.1% | -1.91% (active) | 47.2% | 31.6% | 31% | 48.7% | 26.6% | 24.6% | 12.2% | 11.4% | 12%
7 | C=C(CNCCO)[C@@H]1CC[C@]2(CO)CC[C@]3(C)[C@H](CC[C@@H]4[C@@]5(C)CCC(NCCc6ccc(O)cc6)C(C)(C)[C@@H]5CC[C@]43C)[C@@H]12 (stereo not given in full) | -88.4% (active) | -68.7% (active) | -97.8% (active) | -72.9% (active) | -92.7% (active) | -43.4% (active) | -95.3% (active) | -81.5% (active) | -89.8% (active) | -94.1% (active) | -84.1% (active) | -75.3% (active) | -73.7% (active) | -95.4% (active) | -89.4% (active) | -96.6% (active) | -85.8% (active) | -87.5% (active) | -28.5% (active) | -30.3% (active)
8 | CCN(C(=O)N1CCN(c2cc3c(cc2F)c(=O)c(C(=O)O)cn3C2CC2)CC1)c1nc(-c2ccccc2)cs1 | 9.62% (active) | 10.9% | 31.3% | 22.5% | 20.7% | 11.5% | 11.7% | 13.1% | -11.1% (active) | 41.8% | 45.9% | 31% | 5.8% (active) | 1.81% (active) | 40.9% | 8.64% (active) | 29.4% | 5.67% (active) | 18.1% | 14.7%
9 | CCCCCCCCCCCCCCCCCCOc1cccc(CC(=O)OCC[N+](CC)(CC)CC)c1 | 81.3% | 64.5% | 61.9% | 38.3% | 37.6% | 55.4% | 29.8% | 63% | 56.5% | 92.8% | 84% | 77.7% | 42.8% | 86.4% | 67.5% | 90% | 62.7% | 89.3% | 32.5% | 72%
10 | C=CCNC(=O)Cc1c(-c2ccc(OC)cc2)oc2c(OC)c3c(c(OC)c12)OCO3 | 86.7% | 86.5% | 96.4% | 95.3% | 105% | 95.2% | 96.3% | 89% | 93% | 109% | 108% | 107% | 94.6% | 80.8% | 110% | 104% | 87.8% | 55% | 94.1% | 99.7%
11 | CC1=CC(C)(C)NC(=S)N1c1ccc(Cl)cc1 | 96.9% and 88.8% | 103% | 91.3% and 108% | 96.7% and 96.9% | 98.7% and 102% | 94% and 85.1% | 100% and 103% | 94.6% and 84.9% | 95.2% and 97.7% | 101% and 105% | 101% and 94.3% | 91.5% and 106% | 95.6% and 99% | 82.2% | 99.7% and 98.7% | 94.7% and 99.9% | 91.6% and 97.8% | 104% | 105% and 89.1% | 95% and 96.8%
12 | O=C(/C=C/c1cccs1)Nc1ncc(Cc2ccc(Cl)c(Cl)c2)s1 | 28.9% | 24.2% | 64% | 71.1% | 59% | 77.6% | 41.6% | 17.6% | 23.3% | 63.6% | 77.1% | 57.8% | 79.8% | 49.6% | 61.5% | 36.4% | 23.8% | 57.1% | 68% | 51.4%
13 | CCOC(=O)c1cnn(CC(O)CC)c1NC(=O)NCc1ccccc1C(F)(F)F (stereo not given) | 103% | 86.5% | 96% | 104% | 101% | 90.8% | 97.6% | 88.5% | 95.5% | 108% | 87.3% | 91.8% | 101% | 77.6% | 101% | 102% | 77.6% | 105% | 84.9% | 87.2%
14 | COc1ccc(/C=C/C(=O)c2cc3c(N)c(C(=O)Nc4ccccc4)sc3nc2C)cc1 | 5.97% (active) | -3.68% (active) | 11.9% | 1.78% (active) | 1.52% (active) | 17.1% | 4.63% (active) | 22.9% | 2.65% (active) | 52% | 53.1% | 47% | 12.5% | 35.2% | 36.9% | 31.4% | 23.1% | 18.6% | 16.3% | 30.9%
15 | C[C@@H]1CC[C@@H]2[C@@H]1[C@H](OC(=O)/C=C/c1ccccc1)[C@]1(c3ccccc3)C[C@@H](NC(=O)CO)[C@@]2(C)O1 | 91.7% | 109% | 88% | 96.2% | 88.9% | 78.9% | 97.9% | 71.7% | 96.1% | 103% | 107% | 90.2% | 86.8% | 69.7% | 112% | 79.1% | 70.1% | -3.59% (active) | 99.8% | 84%

From PubChem BioAssay (NCI)
